HP1b chromo inh – blocks HP1-beta chromodomain binding to methylated histone tails | P83916 | AlphaScreen HP1-beta / biotin-H3K9me3 peptide binding | Potency, µM (highest dose often 114 µM), hits mostly inhibitors | 390,000 tested, 0.56% active | AID 540317; note: nearly all actives have a fitted effect of over 70% in size
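AlphaScreen: HP1-beta (50 nM) preformed 30 min with biotin-H3(1-18)K9me3 peptide (50 nM) in PBS pH 7.4, 0.01% Tween-20. Compound added for 30 min at RT, then streptavidin donor/nickel chelate acceptor beads (10 ug/mL) for 30 min.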
Sfp PPTase inh – blocks B. subtilis Sfp PPTase activity; Biochemical Sfp PPTase activity, qHTS; Potency, µM, usual class: inhibitors; 310,000 tested, 3.5% active; AID 1490;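 note: the enzyme is Sfp with the accession as filed and its product quenches rhodamine fluorescence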
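Reaction rates are the 30-min fluorescence difference (ex 525, em 598 nm) in wells containing 15 nM Sfp, 5 uM rhodamine-CoA and 12.5 uM BHQ-2-YbbR at pH 7.6 with 10 mM MgCl2.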
G9a inh – blocks human histone lysine methyltransferase G9a. G9a H3K9 monomethylation, AlphaScreen, 2 h. 350,000 tested, 8.8% active. Potency, µM (doses to about 102 µM), usual class: inhibitors. Q96KQ7; note: nearly all actives have a fitted effect of over 75% in size
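AlphaScreen read-out: biotin-H3K9 peptide (500 nM) methylation by 20 nM enzyme with 20 uM SAM, 2 h at room temperature after 15 min compound preincubation; anti-monomethyl H3K9 antibody plus donor/acceptor beads, 10 min dark.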
BAZ2B inh – inhibitors of human BAZ2B bromodomain; AlphaScreen BAZ2B-H3K14Ac peptide displacement; Potency, µM (titrated, usually from 114 µM), actives largely listed as inhibitors; Q9UIF8; 360,000 tested, 4.4% active; note: nearly all actives have a fitted effect of over 60% in size
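AlphaScreen displacement of biotin-H3(5-23)K14Ac peptide (50 nM final) from BAZ2B (50 nM final) in PBS pH 7.4, 0.01% Tween-20; complex preformed 30 min RT, then compounds (top 110 uM) 30 min RT, beads 20 min dark.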
JMJD2A Tudor inh – inhibitors of human JMJD2A Tudor domain. O75164. AlphaScreen JMJD2A-Tudor / H3K4me3 peptide binding. Potency, µM (doses to about 114 µM), actives largely listed as inhibitors. 390,000 tested, 4.4% active. AID 504339; note: nearly all actives have a fitted effect of over 50% in size
Each line names hits and unclear results; the compound was inactive in the other large screens; ! = a repeat was not active. Rows were chosen to be rich in hits. Some 12% of all compounds tested hit in one or more screens of this group. Calls come from the whole dose curve; as a rule, active = well fitted curve in the direction sought with a large enough effect; inconclusive = small, poorly fitted or top-dose-only effect, or another doubt; inactive = no such curve, though single readings can be large; an effect the other way counts as inactive or inconclusive.

COc1ccc(CN2CCCC(C(=O)N3CCCC3)C2)c(OC)c1 (stereo unspecified)	HP1b chromo inh 50µM, BAZ2B inh 50µM, JMJD2A Tudor inh 0.89µM
CN(C)C1=NC(=O)/C(=C/c2ccc(-c3ccc(S(N)(=O)=O)cc3)o2)S1	Sfp PPTase inh 35.5µM, G9a inh 7.08µM, BAZ2B inh inconclusive (no result: HP1b chromo inh, JMJD2A Tudor inh)
CC(C)(C)OC(=O)N1CCc2nc(N3CCN(c4ncccn4)CC3)ncc2C1	none (no result: Sfp PPTase inh)
O=C(/C=C/c1ccco1)Nc1cccnc1Cl	Sfp PPTase inh 50µM, G9a inh 79µM
CCc1ccccc1Nc1nc(-c2cccnc2)cs1	BAZ2B inh inconclusive (no result: G9a inh)
O=c1cc(-c2ccccc2)cc(-c2ccccc2)n1O	BAZ2B inh 35.5µM, JMJD2A Tudor inh 50.1µM (no result: Sfp PPTase inh)
CCOC(=O)N/N=C\C=C\c1ccco1	Sfp PPTase inh 44.7µM, G9a inh inconclusive
COCCNC(=O)/C(C#N)=C/c1cc(Br)c(O)c(OC)c1	G9a inh 14µM
O=C1CN(C(=O)COc2ccc(Cl)cc2)C(c2ccc(F)cc2)c2cc(Cl)ccc2N1 (stereo unspecified)	none (no result: Sfp PPTase inh)
COc1ccc(N2CC(C(=O)Nc3cccc(OC(C)C)c3)CC2=O)cc1 (stereo unspecified)	none
CCOC(=O)c1sc(N2C(=O)c3oc4cc(C)c(C)cc4c(=O)c3C2c2ccc(C)cc2)nc1C (stereo unspecified)	none (no result: Sfp PPTase inh)
O=C(NC(=O)c1ccccc1)Nc1ccc(-c2cc(C(F)(F)F)nn2-c2ccccc2)cc1	none (no result: Sfp PPTase inh)
CCOC(=O)Cc1nnc(NC(=O)C2CCCCC2)s1	none
Cc1ccc(NC(=O)CCS(=O)(=O)c2ccc3nc(C)sc3c2)cc1	none
Nc1nonc1NN=C1CCCCC1	Sfp PPTase inh 79.4µM
O=C1/C(=N\S(=O)(=O)c2cccs2)C([n+]2ccccc2)=C([O-])c2ccccc21	BAZ2B inh inconclusive
CC(C)c1ccc(NC(=O)c2cc3c(=O)oc4ccccc4c3s2)cc1	none (no result: Sfp PPTase inh)
O=C(C1CC1)n1cc(C(=S)N2CCOCC2)c2ccccc21	BAZ2B inh inconclusive
Cc1ccc(OCC(=O)NCCNC(=O)c2cnccn2)cc1	none
CCOC(=O)CC(NS(=O)(=O)c1ccc2[nH]cc(C(=O)O)c(=O)c2c1)c1ccc(OCC)c(OC)c1 (stereo unspecified)	HP1b chromo inh 50.1µM, G9a inh 10µM, BAZ2B inh 28.2µM, JMJD2A Tudor inh 22.4µM
COc1cccc(-c2nnc3n(Cc4ccc(C)cc4)c(=O)c4ccccc4n23)c1O	none (no result: Sfp PPTase inh)
C=CCn1c(SCC(=O)Nc2cc(NC(C)=O)ccc2OC)nnc1-c1ccccn1	BAZ2B inh 79µM, JMJD2A Tudor inh inconclusive
CC(C)Oc1ccc(C(=O)O)c(C(=O)O)c1	JMJD2A Tudor inh 79.4µM
CCOC(=O)C(C)N1C(=O)S/C(=C/c2cc(C)n(-c3ccncc3)c2C)C1=O (stereo unspecified)	G9a inh 50.1µM, BAZ2B inh inconclusive, JMJD2A Tudor inh inconclusive
Cc1[nH]c2ccc(F)cc2c1CCNC(=O)c1cc2cc(Cl)ccc2oc1=O	none (no result: Sfp PPTase inh)
COc1ccc(OCc2ccc(-c3nc(C#N)c(NCc4cccnc4)o3)o2)cc1	G9a inh 12.6µM, BAZ2B inh 17.8µM, JMJD2A Tudor inh 31.6µM (no result: Sfp PPTase inh)
COC(=O)CSC1=C(C#N)C(c2ccccc2F)CC(=O)N1 (stereo unspecified)	Sfp PPTase inh inconclusive, G9a inh inconclusive
Cc1cc(C)cc(NC(=O)CSc2ccc(-c3ccco3)nn2)c1	Sfp PPTase inh 22µM, G9a inh 25µM, BAZ2B inh inconclusive
Cc1cc(/C=C2\C(=N)N3N=C(CC(=O)N4CCOCC4)SC3=NC2=O)c(C)n1-c1ccccc1	G9a inh inconclusive
Cn1c(=O)c2[nH]c(CN3CCN(Cc4ccccc4)CC3)nc2n(C)c1=O	G9a inh inconclusive, JMJD2A Tudor inh 8.9µM
O=C(NCc1ccc(Cl)cc1)C(=O)NCC1OCCCN1S(=O)(=O)c1cccs1 (stereo unspecified)	none
CC1CCCC(N2CCN(C(=O)c3ccccc3F)CC2)C1 (stereo unspecified)	none
Cc1ccc(CN2CCS(=O)(=O)CC2)cc1	none
Cc1cccc(OCC(=O)N(Cc2cccs2)C2CCS(=O)(=O)C2)c1C (stereo unspecified)	G9a inh 50µM
Cc1ccc(NC(=O)C2=CN3CCS(=O)(=O)N=C3C=C2)cc1	none (no result: Sfp PPTase inh, G9a inh, BAZ2B inh)
NC(=O)c1ccc(SCC(=O)OCC(=O)N2CCCC2=O)c([N+](=O)[O-])c1	G9a inh 50.1µM (no result: Sfp PPTase inh)
COc1cc(CN(C)Cc2cccc3ccccc23)cc([N+](=O)[O-])c1O	G9a inh 70.8µM, BAZ2B inh inconclusive, JMJD2A Tudor inh inconclusive
Cc1ccc(NC(=O)CN2C(=O)N/C(=C/c3cccn3-c3ccc(C(=O)O)cc3)C2=O)cc1	HP1b chromo inh 2.82µM, Sfp PPTase inh 50.1µM, G9a inh 8.91µM, BAZ2B inh 3.98µM, JMJD2A Tudor inh 3.16µM

Source: PubChem (National Center for Advancing Translational Sciences (NCATS))
